# Source: PubChem (The Scripps Research Institute Molecular Screening Center)
# Rows were chosen to be rich in hits. Some 0.9% of all compounds tested hit in one or more screens of this group.
# SRC1 TRFRET art = counter-screen for PPARgamma SRC-1 recruitment agonists: TR-FRET artefact | TR-FRET ratio at 8 µM | TR-FRET detection artefact counter-screen, emission ratio; active compounds read high | 99,000 tested, 0.34% active; in the data active = TR-FRET ratio above about 2300
# PPARg SRC1 recr = PPARgamma-driven SRC-1 recruitment agonism | AID 631 | 200,000 tested, 0.41% active | P37231 | activation, % at 8 µM | PPARgamma-SRC-1 coactivator recruitment biochemical assay; in the data active = activation above about 19%
# Target sequence (P37231 whole entry, looked up): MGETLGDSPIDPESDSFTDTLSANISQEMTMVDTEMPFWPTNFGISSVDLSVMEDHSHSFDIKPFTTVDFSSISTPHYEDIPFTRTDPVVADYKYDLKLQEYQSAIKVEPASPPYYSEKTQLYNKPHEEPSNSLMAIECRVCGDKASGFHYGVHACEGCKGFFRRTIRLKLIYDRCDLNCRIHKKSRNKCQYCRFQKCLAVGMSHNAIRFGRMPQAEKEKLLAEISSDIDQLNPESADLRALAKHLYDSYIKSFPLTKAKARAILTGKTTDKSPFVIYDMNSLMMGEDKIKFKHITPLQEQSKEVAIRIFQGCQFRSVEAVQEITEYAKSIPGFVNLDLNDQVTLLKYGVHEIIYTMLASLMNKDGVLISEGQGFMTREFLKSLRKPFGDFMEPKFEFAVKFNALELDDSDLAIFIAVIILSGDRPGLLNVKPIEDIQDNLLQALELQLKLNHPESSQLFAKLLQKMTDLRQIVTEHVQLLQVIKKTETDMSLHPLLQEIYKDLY
# PPARg SRC-2 ag = agonists of SRC-2 recruitment by human PPARgamma; AID 1032; PPARgamma LBD-SRC-2 recruitment, biochemical; activation, % at 8 µM; 200,000 tested, 0.34% active; P37231; in the data active = activation above about 22%
# SRC2 TRFRET art = counter-screen for PPARgamma SRC-2 recruitment agonists: TR-FRET artefact; active compounds read high; TR-FRET ratio at 8 µM; 200,000 tested, 0.4% active
# PPARg SRC3 recr = promotes SRC-3 coactivator recruitment by human PPARgamma; P37231; biochemical PPARgamma/SRC-3 coactivator recruitment assay; activation, % at 8 µM; 200,000 tested, 0.26% active; AID 731; in the data active = activation above about 23%
# SRC3 TRFRET art = flags TR-FRET format artefacts in PPARgamma SRC-3 recruitment agonist screen; TR-FRET artefact counter-screen, PPARgamma/SRC-3 format; active compounds read high; 99,000 tested, 0.39% active; TR-FRET ratio at 8 µM; AID 1048
# Hits are given with their value; i = inactive; nt = not tested or not shown. Rule as the data show it, unless noted: active = TR-FRET ratio above about 2000; inactive = the rest.
SMILES,SRC1 TRFRET art,PPARg SRC1 recr,PPARg SRC-2 ag,SRC2 TRFRET art,PPARg SRC3 recr,SRC3 TRFRET art
CCN1/C(=C\C(=S)Nc2ccccc2)Sc2ccccc21,3876,i,i,2548,i,3725
O=C(c1cc2sccc2n1Cc1ccccc1)N1CCc2ccccc21,nt,i,i,2447,i,nt
COc1ccc2oc(C(=O)CCC(=O)O)c(N)c2c1,nt,i,i,i,i,nt
Cn1c2ccccc2c2cc(C(=O)OCC(=O)N3CC(=O)Nc4ccccc43)sc21,nt,i,i,2536,i,nt
Cc1ccccc1OCC(=O)NC(=S)Nc1ccc2c3c(cccc13)CC2,nt,i,i,i,i,nt
O=C(COC(=O)c1ccc(S(=O)(=O)N2CCOCC2)cc1)Nc1nc(-c2ccccc2)cs1,nt,i,i,i,i,nt
Cc1cccc(N2C(=O)CC(Sc3nc(C)cc(C)n3)C2=O)c1 (stereo unspecified),nt,i,i,i,i,nt
COc1ccc(C2CC(c3ccccc3)=NN2C(=O)COC(=O)c2cnc(Cl)c(Cl)c2)cc1 (stereo unspecified),i,i,i,i,i,i
COC(=O)c1ccccc1NC(=O)CNC(=O)c1ccc(OC)c(OC)c1,i,i,i,i,i,i
CCOC(=O)Cn1c(=NC(=O)c2cc(-c3cccs3)nc3ccccc23)sc2cc(S(N)(=O)=O)ccc21,i,i,i,i,i,2342
Oc1ccc(-c2n[nH]c(=S)n2Cc2ccco2)cc1,nt,i,i,i,i,nt
COC(=O)c1ccc2c(c1)NC(=O)C(N1CCCC1)S2 (stereo unspecified),nt,i,i,i,i,nt
CC(C)c1cc(Br)ccc1OCCCN1C(=O)NC(C)(C)C1=O,nt,i,i,i,i,nt
COc1ccc(CC(=O)NCc2nnc(SCC(=O)Nc3cccc(F)c3)n2C)cc1,i,i,38,i,i,i
CC(C)CCSc1nc(N)c(C#N)cc1C#N,nt,i,i,2957,i,nt
Cc1ccc(C(=O)NCC(C)(C)O)cc1,nt,i,i,i,i,nt
Cc1ccccc1OCC(=O)NNC(=O)CN1C(=O)c2ccccc2C1=O,i,i,i,i,i,i
OC1(c2ccc(Cl)cc2)CN(c2ccccc2)C2=[N+]1CCS2 (stereo unspecified),i,i,i,i,i,i
O=S(=O)(c1ccc(N2CCN(S(=O)(=O)c3ccc4c(c3)OCCO4)CC2)nc1)N1CCCC1,nt,i,i,2273,34,nt
CCn1nc(C)cc1C(=O)N1CCCC(CCC(=O)NCc2ccccc2F)C1 (stereo unspecified),i,i,i,i,i,i
Cc1oc2ccc(OC(=O)COc3c(F)c(F)c(F)c(F)c3F)cc2c1C(=O)OC(C)C,i,i,i,2175,i,i
Cc1ccc(-c2noc(CCC(=O)N3CCCc4ccccc43)n2)cc1,nt,i,i,i,i,nt
Cc1cs/c(=N/C(=S)Nc2ccccc2)n1C,i,i,i,i,i,i
CCOC(=O)CCc1c(C)n(CC)c2ncnn2c1=O,i,i,i,i,i,i
COc1ccc(Oc2nc3ccccc3n(C)c2=O)cc1,nt,i,i,i,i,nt
SMILES,SRC1 TRFRET art,PPARg SRC1 recr,PPARg SRC-2 ag,SRC2 TRFRET art,PPARg SRC3 recr,SRC3 TRFRET art
O=C1c2cccc3cccc(c23)C(=O)N1c1ccncc1,nt,i,i,i,i,nt
O=C(CSc1ncnc2c1oc1ccccc12)N1CCN(c2ccccc2)CC1,nt,87,i,i,i,nt
COc1ccc(-c2ccc(SCC(=O)c3cccs3)nn2)cc1,i,i,i,i,i,2137
Cc1cc2cc3c(cc2nc1SCc1ccc(C(=O)O)cc1)OCCO3,i,i,i,i,i,i
COc1cccc(-c2csc(N3CCN(C(=O)NC45CC6CC(CC(C6)C4)C5)CC3)n2)c1,nt,i,i,2123,i,nt
COc1ccccc1OCC(=O)Nc1nc(-c2ccc(S(=O)(=O)N3CCOCC3)cc2)cs1,nt,i,i,2294,i,nt
Cc1cccc(C(C)(C)C)c1OCCN1CCCC1,i,i,i,i,i,i
CCCCC(c1nnnn1Cc1ccco1)N1CCN(C(=O)c2ccco2)CC1 (stereo unspecified),nt,i,i,i,i,nt
Cc1ccc(-c2csc(/C(C#N)=C/Nc3ccccc3SC(F)(F)F)n2)cc1,i,i,i,i,i,i
C/C(N)=C(/C#N)C(=O)CSc1nnc(Nc2cccc(C)c2C)s1,nt,i,i,i,i,nt
N#Cc1c(-c2ccccc2)cc(-c2ccccc2)nc1Br,i,i,i,i,i,2095
COc1cccc(CSc2nc3cc4c(cc3cc2C)OCCO4)c1,i,i,i,i,i,2784
CCCCNC(=O)CSc1nc2ccccc2c(=O)n1Cc1ccc2c(c1)OCO2,nt,i,190,5232,i,nt
C/C(=N\Nc1nc2ccccc2[nH]1)c1ccc(C)o1,i,i,i,i,i,2059
COc1ccc(C2CC(c3ccccc3)=NN2C(=O)COC(=O)c2ccc(Cl)nc2)cc1 (stereo unspecified),i,i,i,i,i,i
CC(=O)N1N=C(c2cccs2)CC1c1ccc(C)o1 (stereo unspecified),2339,i,i,i,i,i
NC(N)=Nc1nc(CSCC/C(N)=N/S(N)(=O)=O)cs1,i,22,i,i,i,i
COc1ccc(-c2ccc(C#N)c(SCC(=O)Nc3sc4c(c3C#N)CCC4)n2)cc1OC,nt,i,i,i,i,nt
CCOc1ccc(/C=N/O)cc1,nt,i,i,i,i,nt
CCC1(c2ccc(F)cc2)NC(=O)N(CC(=O)Nc2ccc(-c3nc4ccc(C)cc4s3)cc2)C1=O (stereo unspecified),i,i,i,i,i,2350
NC(=O)c1c(NC(=O)CCCn2cnc([N+](=O)[O-])n2)sc2c1CCCC2,i,i,i,i,i,i
Cc1cc(NC(=O)c2cn(C3CCCCC3)c(=O)c3c2c2ccccc2n3C)no1,nt,i,i,i,i,nt
NC1=CC(=O)c2cccc3cccc1c23,nt,i,i,i,26,nt
COc1ccc(-c2csc(N(CCc3ccc(OC)c(OC)c3)C(=O)COc3ccccc3)n2)cc1,nt,i,i,2007,i,nt
Cc1ccc(-n2nc(C(=O)c3ccccc3)n3c(=O)c(Cc4ccccc4)nnc23)cc1,nt,i,i,i,i,nt
SMILES,SRC1 TRFRET art,PPARg SRC1 recr,PPARg SRC-2 ag,SRC2 TRFRET art,PPARg SRC3 recr,SRC3 TRFRET art
COc1ccc(OC)c(NC(=O)CSc2nnc(N)s2)c1,nt,i,23,i,i,nt
COC(=O)c1c(NC(NC(=O)c2ccccc2)(C(F)(F)F)C(F)(F)F)sc2c1CCN(C)C2,i,i,i,1983,i,i
N#Cc1cc(Oc2cccc3cccnc23)c(-n2nnc3ccccc32)cc1C#N,nt,i,i,i,i,nt
O=C(NNC(=S)Nc1ccc(Br)cc1)c1ccc(N2CCOCC2)c([N+](=O)[O-])c1,i,i,i,i,i,i
C=CCn1c(SCC(=O)NCc2ccc3c(c2)OCO3)nc2scc(-c3ccccc3)c2c1=O,nt,i,i,1974,i,nt
CNC(=S)N1N=C(c2ccccc2)CC1c1ccccc1Cl (stereo unspecified),i,i,i,i,i,2267
Cc1ccc2cc(CCNC(=O)c3cccc([N+](=O)[O-])c3)c(=O)[nH]c2c1,i,i,i,i,i,i
Cc1cc(SC(C)C(=O)O)nc2ccccc12 (stereo unspecified),i,i,i,i,i,i
